Screens deposited in PubChem BioAssay by National Center for Advancing Translational Sciences (NCATS).
Hits are enriched below; roughly 2.6% of the tested compounds scored in any of these assays.
Cruzain Triton: qHTS Assay for Promiscuous and Specific Inhibitors of Cruzain (with detergent); Potency, µM, hits mostly inhibitors; hit rate 0.43% among 200,000; Cruzipain (Trypanosoma cruzi), P25779; purified cruzain, Z-FR-AMC fluorescence, 0.01% Triton; further: nearly all actives have a fitted effect of over 40% in size
Target sequence (P25779 123-467 limits assumed): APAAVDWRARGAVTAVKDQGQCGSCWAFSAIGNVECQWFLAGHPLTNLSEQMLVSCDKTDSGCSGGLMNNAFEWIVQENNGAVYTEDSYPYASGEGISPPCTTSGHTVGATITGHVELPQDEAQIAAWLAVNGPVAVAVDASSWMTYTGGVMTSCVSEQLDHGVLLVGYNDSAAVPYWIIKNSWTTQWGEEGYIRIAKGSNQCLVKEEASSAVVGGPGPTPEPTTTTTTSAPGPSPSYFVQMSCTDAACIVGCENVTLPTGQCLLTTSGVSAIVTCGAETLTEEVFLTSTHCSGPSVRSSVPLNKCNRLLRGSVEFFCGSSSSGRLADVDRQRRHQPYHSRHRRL
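Compounds were screened in titration against cruzain (1.5 nM) with 0.01% Triton X-100 to counter colloidal aggregation. Activity was the AMC fluorescence increase over 60 s after adding 2 uM Z-FR-AMC at pH 5.5.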
Cruzain noTriton: qHTS Assay for Promiscuous and Specific Inhibitors of Cruzain (without detergent). purified cruzain, Z-FR-AMC fluorescence, no detergent. hit rate 2.3% among 200,000. Potency, µM, actives largely listed as inhibitors. Cruzipain (Trypanosoma cruzi), P25779. AID 1476, 2009; further: nearly all actives have a fitted effect of over 40% in size
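Purified cruzain at 1.5 nM, pre-incubated 15 min with compound at room temperature in 100 mM sodium acetate pH 5.5, 5 mM DTT, 0.00005% Triton X-100. Reaction started with 2 uM Z-FR-AMC; AMC fluorescence increase over 60 s gives rate.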
Numbers stand for hits; i = inactive; ? = inconclusive. The call rests on the fitted dose curve; in most records, active means well fitted curve in the direction sought with a large enough effect; inconclusive means small, poorly fitted or top-dose-only effect, or another doubt; inactive means no such curve, though single readings can be large; an effect the other way counts as inactive or inconclusive.

SMILES	Cruzain Triton	Cruzain noTriton
Cc1ccc(S(=O)(=O)O[C@@H]2[C@H]([C@@H]3COC(C)(C)O3)O[C@H]3OC(C)(C)O[C@@H]32)cc1	i	i
O=C1CCCN1CCCn1cnc2c([nH]c3ccc(F)cc32)c1=O	i	i
O=C(Nc1ccc2ccccc2c1)c1cn(-c2ccccc2)nc1-c1cccs1	i	20µM
Cc1ccc(C(=O)c2sc(Nc3ccc(F)cc3)c(C#N)c2N)cc1	i	?
Cc1cc(NC(=O)CNC(=O)C2CCCCC2)no1	i	i
COc1cc(/C=C2\SC(=S)N(Nc3ncc(C(F)(F)F)cc3Cl)C2=O)ccc1O	i	?
Cc1c(Cl)cccc1-n1nc(C)c2c(C(=O)NCc3ccccc3)cc(C3CC3)nc21	i	i
Cc1cccc(NC(=O)Cn2c(=O)n(CC3CCC(C(=O)NCCc4ccccc4)CC3)c(=O)c3ccccc32)c1 (configuration not stated)	i	i
Cc1ccc2[nH]c3c(NCCN4CCOCC4)ncnc3c2c1	i	20µM
CCOc1ccc(NC(=O)c2oc3ccccc3c2NC(=O)c2cc(C)cc(C)c2)cc1	i	i
O=C(CNC(=O)c1ccco1)NCC(=O)OC(C(=O)c1ccccc1)c1ccc(Cl)cc1 (configuration not stated)	?	i
Cc1c(C(=O)N(C)C2CCCCC2)sc2nc3ccc(N)cc3n12	i	i
CS(=O)(=O)Nc1ccc(Cc2noc(-c3ccc4[nH]cc(CCN)c4c3)n2)cc1	i	31.6µM
Cc1ccc(Cn2c(SCC(C)C)nc3c2c(=O)[nH]c(=O)n3C)cc1	i	10µM
Cc1ccc(-n2nc(C)c(C3C(C#N)=C(N)Oc4c3c(=O)oc3ccccc43)c2Cl)cc1 (configuration not stated)	i	20µM
Cc1cc(Cl)ccc1OC(C)C(=O)Nc1ccc(S(=O)(=O)Nc2cnc3ccccc3n2)cc1 (configuration not stated)	25µM	?
Cc1cccc(-c2nnc(SCC(=O)Nc3ccc(C)c(C)c3)o2)c1	i	i
O=C(c1cccc(F)c1)N1CCC2(CCCN(c3ccccn3)C2)CC1	i	i
Cc1ccc(NC(=O)CCn2nc(-c3ccccc3)c3ccccc3c2=O)c(C)c1	i	i
CC(=O)C1=C(C)NC(SCC(=O)c2ccc(Cl)cc2Cl)=C(C#N)C1c1ccco1 (configuration not stated)	i	32µM
O=C1CCCN1CCCNc1ncnc2c1[nH]c1ccc(Cl)cc12	25µM	16µM
CC(C)NC(=O)CCSc1nc(-c2ccc3c(c2)OCO3)cc(C(F)(F)F)n1	i	i
O=C(Nc1ccc(F)cc1)[C@H](CSCc1ccccc1)N1Cc2ccccc2C1=O	i	i
Cc1ccc(-n2ccnc(NCCc3ccc(S(N)(=O)=O)cc3)c2=O)c(C)c1	i	i
Cn1cc(S(=O)(=O)N2CCCCCC2)cc1C(=O)NCc1ccc(Cl)cc1	i	i
SMILES	Cruzain Triton	Cruzain noTriton
CCOc1ccc(S(=O)(=O)N2CCC(c3ccncc3)CC2)cc1	i	i
COC(=O)C1=CN(C)C=C(C(=O)OC)C1c1ccc(O)c(OC)c1	i	i
Cc1ccccc1-c1nccc(-n2ccnc2)n1	i	i
Cc1ccc(NC(=O)NC(=O)COc2ccc(Cl)cc2Cl)c(C)c1	i	13µM
Cc1csc(NC(=O)c2cc3c(s2)CCC3)n1	i	i
CCS(=O)(=O)N1CCc2cc(C(=O)NCc3ccccc3Cl)ccc21	i	i
O=C(COc1ccc2oc(-c3ccccc3)cc(=O)c2c1)Nc1ccccc1	i	32µM
O=C(COc1ccc(Cl)cc1)N(Cc1ccccc1)c1nc(-c2ccccc2)cs1	i	10µM
CCOc1ccc(C(=O)COC(C)=O)cc1	i	i
CCC(=O)N1CCc2cc(CNS(=O)(=O)c3ccc(CC(C)C)cc3)ccc21	i	i
O=C(NC(=S)Nc1nc2c(s1)CSc1ccccc1-2)c1ccccc1	i	7.9µM
CN(C)c1ccc(/C=N/N=C2/NC(=O)/C(=C/c3ccc([N+](=O)[O-])cc3)S2)cc1	i	6.3µM
COc1ccc([C@@H]2[C@@H](O)[C@H](O)[C@@H](C)N2C)cc1OC	i	i
CCc1cccc(C)c1NC(=O)c1cc(C)nc2c1c(C)nn2-c1cccc(Cl)c1C	i	i
O=c1cnc2cncnc2n1Cc1ccccc1Cl	i	i
O=C(NC1CCN(C(=O)N2c3ccccc3Sc3ccccc32)CC1)c1ccccc1F	i	20µM
COc1cccc(C2CC(=O)N3CN(C4CCCCC4)CSC3=C2C#N)c1 (configuration not stated)	28.2µM	i
O=C(Nc1cccc(Cl)c1)Nc1ccc(Cl)cn1	i	25µM
CC(C)(C)OC(=O)N[C@@H](Cc1c[nH]c2ccccc12)c1nnc(SCC(N)=O)o1	i	i
COc1ccc(/C=C/C(=O)Oc2cccc(/C=N/NC(=O)c3cccc(F)c3)c2)cc1	i	?
CCNC(=O)COc1ccc(Br)cc1Cl	i	i
CCOc1ccc2[nH]c(=O)c(CN(Cc3ccco3)Cc3nnnn3Cc3ccccc3)cc2c1	i	i
CCn1c2ccccc2c2cc(NC(=O)C(C)Oc3ccccc3)ccc21 (configuration not stated)	i	?
O=[N+]([O-])c1ccc(CCNc2cccc3ccccc23)c([N+](=O)[O-])c1	i	25µM
Cc1ccc(NC(=O)c2nnn(CC(=O)Nc3ccc(C)c(Cl)c3)c2N)c(C)c1	i	10µM
SMILES	Cruzain Triton	Cruzain noTriton
c1ccc(Cn2nnc3c(Nc4ccc5c(c4)OCO5)nc(C4CC4)nc32)cc1	i	15.8µM
FC(F)(F)c1ccccc1Cl	i	i
CC1=C(C)CS(=O)N(S(=O)(=O)c2ccccc2)C1 (configuration not stated)	i	i
Cc1ccc(NS(=O)(=O)c2cc(NC(=O)c3cc4c(s3)CCCC4)ccc2C)c(C)c1	i	32µM
COc1ccc(N2CCN(c3ncnc4onc(C)c34)CC2)cc1	i	i
CCOC(=O)c1[nH]c2ccc(F)cc2c1NC(=O)Nc1ccccc1OC	i	7.9µM
COCCN1CN=C(Nc2nc(C)c3ccc(C)cc3n2)NC1	i	i
COc1ccc(OC)c(NC(=O)c2cc(-c3ccc(Cl)s3)nc3ccccc23)c1	i	i
O=C(C#Cc1ccccc1)c1cccc([N+](=O)[O-])c1	13µM	i
O=C(Nc1nnc(SCc2ccc(F)cc2)s1)c1ccco1	i	i
COC(=O)c1cc(NC(=O)CC2SC(=Nc3ccccc3)N(CCc3c[nH]c4ccccc34)C2=O)cc(C(=O)OC)c1 (configuration not stated)	i	5µM
